# PubChem BioAssay (EPA / NIEHS)
# “And” between values parts separate entries of the source, which are not always exact repeats. Identical values can stand only once. A structure can be active in one record and inactive in another. The source made the active and inactive calls. How the source made its calls: active means hit-call score of the fitted dose curve at least 0.9, where 1 is the maximum; inactive means score below 0.9.
# Assays:
# [1] = biological target: Bile acid receptor (Homo sapiens) (UniProt Q96RI1); test: ATG_IR1_CIS: Attagene CIS-FACTORIAL HepG2 Assay for human Nuclear Receptor Subfamily 1 Group H Member 4 (NR1H4), IR1 submotif (AID 2282946); details: IR1 reporter transcription, actives raise or lower the signal
# Method in brief: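 Readout: reporter transcript levels by RT-PCR with fluorescent capillary electrophoresis, from HepG2 cells transiently transfected with multiplexed cis-regulated reporters and dosed 24 h. Gain- or loss-of-signal fitted versus DMSO negative control.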
# [2] = ATG_GRE_CIS: Attagene CIS-FACTORIAL HepG2 Assay for human Glucocorticoid Response Elements (GRE) (AID 2282947); details: HepG2 GRE cis-reporter, Attagene multiplex mRNA; actives raise or lower the signal
# Method in brief: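 HepG2, transient cis-reporter transfection, 24 h. Reporter mRNA: RT-PCR then CE, fluorescence. Fit both directions vs DMSO.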
# [3] = ATG_ISRE_CIS: Attagene CIS-FACTORIAL HepG2 Assay for human Interferon Regulatory Factor 1 (IRF1) binding to an Interferon-Stimulated Response Element (ISRE) (AID 2282948); details: HepG2 ISRE cis-reporter (Attagene), mRNA transcription readout; actives raise or lower the signal
# Method in brief: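 Read-out: fluorescent RT-PCR products resolved by capillary electrophoresis, reporting endogenous transcription factor activity via ISRE-driven reporter mRNA in transfected HepG2 cells dosed for 24 h; gain or loss fitted relative to DMSO.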
# [4] = ATG_M_32_CIS: Attagene CIS-FACTORIAL HepG2 Assay for M32 Transcription Factor (Internal Marker) (AID 2282949); details: HepG2 Attagene cis-factorial M32 reporter, mRNA; actives raise or lower the signal;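 further: background control marker of the multiplexed CIS panel rather than a real target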
# Method in brief: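 Using DMSO as baseline, bidirectional curve fits were applied to reporter mRNA signals. These came from transiently transfected HepG2 cells exposed for 24 h, with RNA analysed by RT-PCR, FAM primer extension, HpaI digestion and CE.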
# [5] = ATG_M_06_CIS: Attagene CIS-FACTORIAL HepG2 Assay for M06 Transcription Factor (Internal Marker) (AID 2282950); details: HepG2 Attagene CIS-FACTORIAL M06 internal marker reporter; actives raise or lower the signal
# Method in brief: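 HepG2 liver cells, 24 h exposure. Reporter transcripts from transfected cis-element constructs quantified by RT-PCR/capillary electrophoresis fluorescence. Bidirectional curve fit against DMSO.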
# [6] = biological target: Hypoxia-inducible factor 1-alpha (Homo sapiens) (UniProt Q16665); test: ATG_HIF1a_CIS: Attagene CIS-FACTORIAL HepG2 Assay for human Hypoxia Inducible Factor 1 (HIF1A) (AID 2282951); details: HepG2 Attagene cis-factorial HIF1a reporter transcription; actives raise or lower the signal
# Method in brief: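 In this multiplexed cell assay, HepG2 cells bearing transfected cis reporters are dosed for 24 h and reporter mRNA is read by RT-PCR plus capillary electrophoresis; signal increases and decreases are both scored against DMSO.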
# [7] = biological target: Hepatocyte nuclear factor 6 (Homo sapiens) (UniProt Q9UBC0); test: ATG_HNF6_CIS: Attagene CIS-FACTORIAL HepG2 Assay for human Hepatocyte Nuclear Factor 6 (HNF6) (AID 2282952); details: HepG2 Attagene cis-factorial HNF6 reporter transcription; actives raise or lower the signal
# Method in brief: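 First, HepG2 cells were transfected with the multiplexed cis reporter library and dosed with chemical for 24 h. Next, RNA was reverse-transcribed, PCR-amplified and fluorescently labelled. Finally, HpaI-digested fragments were read by capillary electrophoresis.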
# [8] = biological target: Heat shock factor protein 1 (Homo sapiens) (UniProt Q00613); test: ATG_HSE_CIS: Attagene CIS-FACTORIAL HepG2 Assay for human Heat Shock Transcription Factor 1 (HSE) (AID 2282953); details: HepG2 HSE cis-reporter, Attagene RNA transcription; actives raise or lower the signal
# Method in brief: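 Endogenous transcription factor activity captured via cis-promoter reporter units transfected into HepG2; treatment lasted 24 h. Fluorescence intensity of reporter fragments analysed with bidirectional curve fitting, DMSO baseline.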
# [9] = ATG_MRE_CIS: Attagene CIS-FACTORIAL HepG2 Assay for human Metal Responsive Element (MRE) (AID 2282954); details: HepG2 MRE cis-reporter transcription, Attagene multiplex; actives raise or lower the signal
# Method in brief: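 Readout: capillary electrophoresis of 6-FAM-labelled, HpaI-digested RT-PCR reporter products. System: HepG2 cells carrying transient multiplexed cis reporters, dosed 24 h. Analysis: bidirectional fit, DMSO baseline.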
# [10] = ATG_PBREM_CIS: Attagene CIS-FACTORIAL HepG2 Assay for human Phenobarbital-responsive Enhancer Module (PBREM) (AID 2282955); details: HepG2 PBREM cis-reporter, Attagene multiplexed transcription; actives raise or lower the signal
# Method in brief: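 After a 24 h incubation with test chemical, transfected HepG2 cells yield total RNA; reporter-specific RT-PCR products are fluorescently labelled, HpaI-digested and resolved by capillary electrophoresis against ROX size standards.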
# [11] = biological target: Paired box protein Pax-6 (Homo sapiens) (UniProt P26367); test: ATG_Pax6_CIS: Attagene CIS-FACTORIAL HepG2 Assay for human Paired Box 6 (PAX6) (AID 2282956); details: HepG2 CIS-FACTORIAL PAX6 reporter transcription, RNA readout; actives raise or lower the signal
# Method in brief: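 Readout: reporter transcript fluorescence after RT-PCR and capillary electrophoresis. Cells: HepG2, transiently transfected with cis-regulated MRTUs. Exposure 24 h. Gain or loss of signal fitted bidirectionally relative to DMSO.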
# [12] = ATG_PXRE_CIS: Attagene CIS-FACTORIAL HepG2 Assay for human Pregnane X Receptor Element (PXRE) (AID 2282957); details: HepG2 Attagene CIS-FACTORIAL PXRE reporter, mRNA; actives raise or lower the signal
# Method in brief: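 After a 24 h chemical incubation, total RNA from transfected HepG2 cells was reverse-transcribed and reporter cDNA amplified, FAM-labeled, HpaI-digested and sized by capillary electrophoresis. DMSO served as baseline for bidirectional curve fitting.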
# [13] = ATG_PPRE_CIS: Attagene CIS-FACTORIAL HepG2 Assay for human Peroxisome Proliferator-activated Response Element (PPRE) (AID 2282958); details: HepG2 PPRE cis-element reporter, Attagene transcription factor profiling; actives raise or lower the signal
# Method in brief: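 Multiplexed reporter transcription units under cis-regulatory promoters were transfected into HepG2 cells to capture endogenous factor activity. A 24 h incubation preceded RNA isolation and fluorescent RT-PCR fragment analysis.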
# [14] = ATG_RORE_CIS: Attagene CIS-FACTORIAL HepG2 Assay for human RAR-related Orphan Receptor Element (RORE) (AID 2282959); details: HepG2 Attagene cis-factorial RORE reporter, mRNA; actives raise or lower the signal
# Method in brief: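 Fluorescence intensity of reporter-specific cDNA fragments, separated by capillary electrophoresis, gives the signal. Source: HepG2 liver cells transiently transfected with cis-element reporters and exposed 24 h; DMSO-normalized bidirectional fit.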
# [15] = ATG_Sox_CIS: Attagene CIS-FACTORIAL HepG2 Assay for human SRY-box transcription factor (SOX) (AID 2282960); details: HepG2 Attagene cis-factorial SOX reporter, mRNA; actives raise or lower the signal
# Method in brief: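 After 24 h of chemical treatment, transfected HepG2 reporter cells are lysed for total RNA. Transcript levels come from RT-PCR with labelled primer extension and capillary electrophoresis, analysed bidirectionally versus DMSO.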
# [16] = biological target: Transcription factor Sp1 (Homo sapiens) (UniProt P08047); test: ATG_Sp1_CIS: Attagene CIS-FACTORIAL HepG2 Assay for human Specificity Protein 1 (Sp1) (AID 2282961); details: HepG2 Sp1 cis-reporter transcription, actives raise or lower the signal
# Method in brief: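 Sp1-driven reporter mRNA, read as capillary electrophoresis fluorescence after RT-PCR, in transiently transfected HepG2 cells dosed for 24 h; signal change in either direction relative to DMSO.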
# [17] = ATG_SREBP_CIS: Attagene CIS-FACTORIAL HepG2 Assay for human Sterol Regulatory Element Binding (SREBP) (AID 2282962); details: HepG2 Attagene cis-factorial SREBP reporter, mRNA; actives raise or lower the signal
# Method in brief: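 Readout: fluorescent reporter-transcript peaks resolved by capillary electrophoresis after RT-PCR. Cells were human HepG2 carrying transfected cis-promoter reporter constructs, dosed for 24 h. Gain or loss of signal was fitted against DMSO controls.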
# [18] = biological target: Signal transducer and activator of transcription 3 (Homo sapiens) (UniProt P40763); test: ATG_STAT3_CIS: Attagene CIS-FACTORIAL HepG2 Assay for human Signal Transducer and Activator of Transcription 3 (STAT3) (AID 2282963); details: HepG2, Attagene cis-factorial STAT3 reporter transcription; actives raise or lower the signal
# Method in brief: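 Uses human liver HepG2 transiently carrying cis-regulated reporter transcription units. Following 24 h dosing, reporter mRNA induction was detected by RT-PCR and capillary electrophoresis, analysed bidirectionally versus DMSO.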
# [19] = ATG_TA_CIS: Attagene CIS-FACTORIAL HepG2 Assay for human TA Basal Promoter (AID 2282964); details: HepG2 Attagene CIS-factorial TA basal promoter reporter; actives raise or lower the signal
# Method in brief: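 Fluorescence from labelled RT-PCR reporter fragments, separated by capillary electrophoresis, gives the signal. Cells: HepG2 transiently carrying multiple reporter units, 24 h chemical dosing. Gain or loss relative to DMSO.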
# [20] = ATG_TCF_b_cat_CIS: Attagene CIS-FACTORIAL HepG2 Assay for human T-Cell-Factor with beta-catenin (TCF/b-cat) (AID 2282965); details: HepG2 TCF/beta-catenin cis-reporter transcription, actives raise or lower the signal
# Method in brief: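 Using capillary electrophoresis as the read-out, labelled reporter cDNA fragments from transiently transfected HepG2 were sized and quantified. Exposure lasted 24 hours; activity in either direction was referenced to DMSO.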
# Chain of Hepatocyte nuclear factor 6 (Homo sapiens) (Q9UBC0 whole entry, looked up, the tested form may be a part): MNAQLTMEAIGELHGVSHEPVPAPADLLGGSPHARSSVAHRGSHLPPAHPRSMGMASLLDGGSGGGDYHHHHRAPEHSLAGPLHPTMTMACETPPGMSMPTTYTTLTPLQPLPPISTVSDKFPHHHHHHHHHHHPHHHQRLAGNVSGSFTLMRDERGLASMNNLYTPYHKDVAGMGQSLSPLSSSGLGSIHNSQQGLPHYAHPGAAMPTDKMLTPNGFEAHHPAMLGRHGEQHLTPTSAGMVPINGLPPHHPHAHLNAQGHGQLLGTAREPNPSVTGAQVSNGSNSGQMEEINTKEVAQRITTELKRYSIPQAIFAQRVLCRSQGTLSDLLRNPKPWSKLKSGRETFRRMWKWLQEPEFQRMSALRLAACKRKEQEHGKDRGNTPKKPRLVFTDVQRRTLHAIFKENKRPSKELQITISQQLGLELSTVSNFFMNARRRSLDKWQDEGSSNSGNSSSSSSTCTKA
# Chain of Paired box protein Pax-6 (Homo sapiens) (P26367 whole entry, looked up): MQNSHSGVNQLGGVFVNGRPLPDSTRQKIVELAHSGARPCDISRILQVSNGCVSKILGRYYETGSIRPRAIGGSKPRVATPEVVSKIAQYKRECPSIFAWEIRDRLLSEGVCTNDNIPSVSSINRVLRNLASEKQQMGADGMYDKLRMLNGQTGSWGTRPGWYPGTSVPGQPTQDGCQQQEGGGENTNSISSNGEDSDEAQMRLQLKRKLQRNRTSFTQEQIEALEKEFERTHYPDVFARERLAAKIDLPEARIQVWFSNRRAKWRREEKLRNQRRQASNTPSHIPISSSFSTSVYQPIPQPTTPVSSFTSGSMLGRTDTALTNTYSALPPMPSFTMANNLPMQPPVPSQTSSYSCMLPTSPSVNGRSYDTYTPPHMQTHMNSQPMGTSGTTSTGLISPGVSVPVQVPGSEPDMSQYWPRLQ
# Chain of Bile acid receptor (Homo sapiens) (Q96RI1 whole entry, looked up): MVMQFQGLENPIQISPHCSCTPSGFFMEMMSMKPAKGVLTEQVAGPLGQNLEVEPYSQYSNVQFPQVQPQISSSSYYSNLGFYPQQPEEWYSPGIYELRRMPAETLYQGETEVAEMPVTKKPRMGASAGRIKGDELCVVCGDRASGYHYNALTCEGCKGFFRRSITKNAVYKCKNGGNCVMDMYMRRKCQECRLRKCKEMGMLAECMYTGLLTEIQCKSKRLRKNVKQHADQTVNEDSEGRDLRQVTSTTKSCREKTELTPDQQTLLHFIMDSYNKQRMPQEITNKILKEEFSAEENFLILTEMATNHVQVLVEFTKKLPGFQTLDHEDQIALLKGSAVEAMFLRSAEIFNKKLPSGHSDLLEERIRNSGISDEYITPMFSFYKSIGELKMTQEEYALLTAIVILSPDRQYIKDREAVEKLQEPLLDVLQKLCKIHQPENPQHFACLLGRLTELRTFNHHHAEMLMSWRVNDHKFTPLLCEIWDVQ
# Chain of Transcription factor Sp1 (Homo sapiens) (P08047 whole entry, looked up): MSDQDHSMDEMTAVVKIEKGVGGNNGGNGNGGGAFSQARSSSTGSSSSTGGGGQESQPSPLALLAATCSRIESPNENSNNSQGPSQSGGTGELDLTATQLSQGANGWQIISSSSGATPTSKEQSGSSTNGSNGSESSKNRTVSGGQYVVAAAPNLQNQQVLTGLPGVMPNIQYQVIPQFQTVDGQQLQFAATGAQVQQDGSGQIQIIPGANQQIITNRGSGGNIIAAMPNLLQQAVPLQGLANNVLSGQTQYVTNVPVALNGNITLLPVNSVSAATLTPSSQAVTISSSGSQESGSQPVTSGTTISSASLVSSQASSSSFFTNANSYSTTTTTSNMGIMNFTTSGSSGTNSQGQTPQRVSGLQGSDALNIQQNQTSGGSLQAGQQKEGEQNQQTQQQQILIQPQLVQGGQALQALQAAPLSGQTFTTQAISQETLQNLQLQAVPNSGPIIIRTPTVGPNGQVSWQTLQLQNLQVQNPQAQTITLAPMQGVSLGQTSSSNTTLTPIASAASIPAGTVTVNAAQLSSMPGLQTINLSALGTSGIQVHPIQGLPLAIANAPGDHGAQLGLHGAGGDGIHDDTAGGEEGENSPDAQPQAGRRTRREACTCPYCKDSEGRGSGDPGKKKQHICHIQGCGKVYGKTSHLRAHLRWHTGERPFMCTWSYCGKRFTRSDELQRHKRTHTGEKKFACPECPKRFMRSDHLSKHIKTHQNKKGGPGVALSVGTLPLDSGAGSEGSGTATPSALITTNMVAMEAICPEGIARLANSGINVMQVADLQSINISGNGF
# Chain of Hypoxia-inducible factor 1-alpha (Homo sapiens) (Q16665 whole entry, looked up): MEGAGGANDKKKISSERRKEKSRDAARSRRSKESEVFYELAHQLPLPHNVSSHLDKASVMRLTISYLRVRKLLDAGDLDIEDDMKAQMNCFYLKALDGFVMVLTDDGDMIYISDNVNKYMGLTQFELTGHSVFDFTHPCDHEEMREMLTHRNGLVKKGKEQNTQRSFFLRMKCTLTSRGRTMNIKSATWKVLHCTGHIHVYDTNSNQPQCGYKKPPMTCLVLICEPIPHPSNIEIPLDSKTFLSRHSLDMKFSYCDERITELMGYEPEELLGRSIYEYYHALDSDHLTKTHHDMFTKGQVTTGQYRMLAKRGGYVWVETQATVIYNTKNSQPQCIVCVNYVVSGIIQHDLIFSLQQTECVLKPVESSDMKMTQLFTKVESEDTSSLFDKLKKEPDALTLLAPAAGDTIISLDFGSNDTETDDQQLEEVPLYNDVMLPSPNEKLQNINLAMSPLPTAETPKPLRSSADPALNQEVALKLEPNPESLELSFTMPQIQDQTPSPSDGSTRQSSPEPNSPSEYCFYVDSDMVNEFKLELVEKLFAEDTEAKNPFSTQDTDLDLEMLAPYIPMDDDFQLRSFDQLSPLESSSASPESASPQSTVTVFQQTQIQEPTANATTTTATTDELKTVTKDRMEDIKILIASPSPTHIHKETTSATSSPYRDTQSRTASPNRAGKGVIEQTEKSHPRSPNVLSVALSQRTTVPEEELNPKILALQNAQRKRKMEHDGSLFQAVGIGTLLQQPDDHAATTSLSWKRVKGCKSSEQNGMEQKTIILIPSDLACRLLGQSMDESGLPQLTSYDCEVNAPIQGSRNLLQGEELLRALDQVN
# Chain of Heat shock factor protein 1 (Homo sapiens) (Q00613 whole entry, looked up, the tested form may be a part): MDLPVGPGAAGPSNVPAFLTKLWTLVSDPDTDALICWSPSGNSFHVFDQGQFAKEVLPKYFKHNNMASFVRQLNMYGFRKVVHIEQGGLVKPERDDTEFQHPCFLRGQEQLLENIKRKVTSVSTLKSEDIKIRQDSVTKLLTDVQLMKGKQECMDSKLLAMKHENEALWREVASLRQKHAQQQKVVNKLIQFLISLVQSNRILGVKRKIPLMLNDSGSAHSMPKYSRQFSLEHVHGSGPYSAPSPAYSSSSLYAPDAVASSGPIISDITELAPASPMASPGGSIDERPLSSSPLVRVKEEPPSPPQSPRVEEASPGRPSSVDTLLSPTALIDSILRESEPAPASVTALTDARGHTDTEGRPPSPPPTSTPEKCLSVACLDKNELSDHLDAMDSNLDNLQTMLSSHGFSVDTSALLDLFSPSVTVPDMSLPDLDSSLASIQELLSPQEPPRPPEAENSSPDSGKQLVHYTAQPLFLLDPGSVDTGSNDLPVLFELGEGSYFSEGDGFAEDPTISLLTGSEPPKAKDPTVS
# Chain of Signal transducer and activator of transcription 3 (Homo sapiens) (P40763 whole entry, looked up): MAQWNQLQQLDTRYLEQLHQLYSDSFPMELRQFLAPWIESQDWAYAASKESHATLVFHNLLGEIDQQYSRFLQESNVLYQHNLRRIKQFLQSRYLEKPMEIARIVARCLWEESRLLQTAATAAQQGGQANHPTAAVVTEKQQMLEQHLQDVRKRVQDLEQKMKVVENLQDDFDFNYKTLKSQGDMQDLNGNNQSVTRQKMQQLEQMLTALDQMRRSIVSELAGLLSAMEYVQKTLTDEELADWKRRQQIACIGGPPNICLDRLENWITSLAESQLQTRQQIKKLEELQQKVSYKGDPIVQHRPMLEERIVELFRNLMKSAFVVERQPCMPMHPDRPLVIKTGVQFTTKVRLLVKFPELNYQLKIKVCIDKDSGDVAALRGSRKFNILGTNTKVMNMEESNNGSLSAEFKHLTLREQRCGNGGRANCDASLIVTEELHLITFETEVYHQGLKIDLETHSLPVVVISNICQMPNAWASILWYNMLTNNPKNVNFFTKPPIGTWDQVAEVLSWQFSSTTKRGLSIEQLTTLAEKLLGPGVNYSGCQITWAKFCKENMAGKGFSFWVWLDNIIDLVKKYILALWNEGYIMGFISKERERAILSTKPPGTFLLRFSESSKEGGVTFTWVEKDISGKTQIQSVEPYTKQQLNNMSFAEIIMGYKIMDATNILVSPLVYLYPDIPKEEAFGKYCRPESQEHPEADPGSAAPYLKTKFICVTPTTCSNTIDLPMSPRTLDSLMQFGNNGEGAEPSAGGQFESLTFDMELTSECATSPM
structure (smiles),measurement,setting,value
CCO[Si](CCCNC(N)=O)(OCC)OCC,outcome,[1],inactive
same,outcome,[2],inactive
same,outcome,[3],inactive
same,outcome,[4],inactive
same,outcome,[5],inactive
same,AC50,[6],6.4 µM (active)
same,outcome,[7],inactive
same,outcome,[8],inactive
same,outcome,[9],inactive
same,outcome,[10],inactive
same,outcome,[11],inactive
same,outcome,[12],inactive
same,outcome,[13],inactive
same,outcome,[14],inactive
same,outcome,[15],inactive
same,outcome,[16],inactive
same,outcome,[17],inactive
same,outcome,[18],inactive
same,outcome,[19],inactive
same,outcome,[20],inactive
O=CCCCC=O,outcome,[1],inactive
same,outcome,[2],inactive
same,AC50,[3],125 µM (active)
same,outcome,[3],inactive
same,outcome,[4],inactive
same,outcome,[5],inactive
same,outcome,[6],inactive
same,outcome,[7],inactive
same,outcome,[8],inactive
same,outcome,[9],inactive
same,outcome,[10],inactive
same,outcome,[11],inactive
same,outcome,[12],inactive
same,outcome,[13],inactive
same,outcome,[14],inactive
same,outcome,[15],inactive
same,outcome,[17],inactive
same,outcome,[18],inactive
same,outcome,[19],inactive
same,AC50,[20],71.9 µM (active) and 100 µM (active)
O=C(O)c1ccccc1-n1cc(C(=O)O)c(=O)c2cc(Nc3c(F)cc(F)cc3Cl)c(Cl)cc21,outcome,[1],inactive
same,outcome,[2],inactive
same,outcome,[3],inactive
same,outcome,[4],inactive
same,outcome,[5],inactive
same,outcome,[6],inactive
same,outcome,[7],inactive
same,outcome,[8],inactive
same,outcome,[9],inactive
same,outcome,[10],inactive
same,outcome,[11],inactive
same,AC50,[12],62.3 µM (active)
same,outcome,[13],inactive
same,outcome,[14],inactive
same,outcome,[15],inactive
same,outcome,[16],inactive
same,outcome,[17],inactive
same,outcome,[18],inactive
same,outcome,[19],inactive
same,outcome,[20],inactive
CC(C)(c1cc(Br)c(O)c(Br)c1)c1cc(Br)c(O)c(Br)c1,AC50,[1],16.3 µM (active)
same,outcome,[1],inactive
same,outcome,[2],inactive
same,AC50,[3],44.8 µM (active)
same,outcome,[3],inactive
same,outcome,[4],inactive
same,outcome,[5],inactive
same,AC50,[6],47.1 µM (active)
same,outcome,[6],inactive
same,outcome,[7],inactive
same,AC50,[8],49.8 µM (active) and 49.3 µM (active)
same,AC50,[9],46.7 µM (active) and 48.6 µM (active)
same,outcome,[10],inactive
same,AC50,[11],46 µM (active) and 42.9 µM (active)
same,AC50,[12],7.93 µM (active) and 8.01 µM (active)
same,AC50,[15],41.4 µM (active) and 43.4 µM (active)
same,AC50,[17],31.7 µM (active) and 23 µM (active)
same,outcome,[18],inactive
same,AC50,[19],23.2 µM (active)
same,outcome,[19],inactive
same,AC50,[20],42.6 µM (active) and 22.7 µM (active)
CCCCOC(=O)CC(CC(=O)OCCCC)(OC(C)=O)C(=O)OCCCC,outcome,[1],inactive
same,outcome,[2],inactive
same,AC50,[3],26.7 µM (active)
same,outcome,[3],inactive
same,outcome,[4],inactive
same,outcome,[5],inactive
same,outcome,[6],inactive
same,outcome,[7],inactive
same,outcome,[8],inactive
same,AC50,[9],27.2 µM (active) and 20.7 µM (active)
same,AC50,[10],26.6 µM (active)
same,outcome,[10],inactive
same,outcome,[11],inactive
same,AC50,[12],1.18 µM (active) and 705 nM (active)
same,outcome,[13],inactive
same,AC50,[14],27.5 µM (active)
same,outcome,[14],inactive
same,outcome,[15],inactive
same,outcome,[16],inactive
same,outcome,[17],inactive
same,outcome,[18],inactive
same,outcome,[19],inactive
same,outcome,[20],inactive
CN(C[C@@H](CC[N+]12CCC(C3CCCCC3)(CC1)CC2)c1ccc(Cl)c(Cl)c1)C(=O)c1cc(C(F)(F)F)cc(C(F)(F)F)c1,outcome,[1],inactive
same,outcome,[2],inactive
same,outcome,[3],inactive
same,outcome,[4],inactive
same,outcome,[5],inactive
same,outcome,[6],inactive
same,outcome,[7],inactive
same,outcome,[8],inactive
same,outcome,[9],inactive
same,outcome,[10],inactive
same,outcome,[11],inactive
same,outcome,[12],inactive
same,outcome,[14],inactive
same,outcome,[15],inactive
same,outcome,[17],inactive
same,outcome,[18],inactive
same,outcome,[19],inactive
same,outcome,[20],inactive
